Assay results: ChEMBL document CHEMBL3988442, “University of Dundee, Small-Polar-MMV Screening Library” (2021)
For some assays here: Measured potencies and affinities stand elsewhere.

How the values were obtained:
Set-up in all cases: scale not given: direction of the effect not stated beside the values
[1] = molecular target: Protein translocase subunit SecA (Escherichia coli (strain K12)) (UniProt P10408); experiment: Assay to Identify E. coli SecA ATPase Inhibitors; type: functional; details: 30 µM
[2] = molecular target: T1, Ubiquitin-activating enzyme e1, putative (Leishmania donovani (strain BPK282A1)) (UniProt E9BSI1); experiment: Leishmania donovani Ubiquitin Activating Enzyme (LdE1); type: functional; details: 30 µM
T1 sequence (whole entry): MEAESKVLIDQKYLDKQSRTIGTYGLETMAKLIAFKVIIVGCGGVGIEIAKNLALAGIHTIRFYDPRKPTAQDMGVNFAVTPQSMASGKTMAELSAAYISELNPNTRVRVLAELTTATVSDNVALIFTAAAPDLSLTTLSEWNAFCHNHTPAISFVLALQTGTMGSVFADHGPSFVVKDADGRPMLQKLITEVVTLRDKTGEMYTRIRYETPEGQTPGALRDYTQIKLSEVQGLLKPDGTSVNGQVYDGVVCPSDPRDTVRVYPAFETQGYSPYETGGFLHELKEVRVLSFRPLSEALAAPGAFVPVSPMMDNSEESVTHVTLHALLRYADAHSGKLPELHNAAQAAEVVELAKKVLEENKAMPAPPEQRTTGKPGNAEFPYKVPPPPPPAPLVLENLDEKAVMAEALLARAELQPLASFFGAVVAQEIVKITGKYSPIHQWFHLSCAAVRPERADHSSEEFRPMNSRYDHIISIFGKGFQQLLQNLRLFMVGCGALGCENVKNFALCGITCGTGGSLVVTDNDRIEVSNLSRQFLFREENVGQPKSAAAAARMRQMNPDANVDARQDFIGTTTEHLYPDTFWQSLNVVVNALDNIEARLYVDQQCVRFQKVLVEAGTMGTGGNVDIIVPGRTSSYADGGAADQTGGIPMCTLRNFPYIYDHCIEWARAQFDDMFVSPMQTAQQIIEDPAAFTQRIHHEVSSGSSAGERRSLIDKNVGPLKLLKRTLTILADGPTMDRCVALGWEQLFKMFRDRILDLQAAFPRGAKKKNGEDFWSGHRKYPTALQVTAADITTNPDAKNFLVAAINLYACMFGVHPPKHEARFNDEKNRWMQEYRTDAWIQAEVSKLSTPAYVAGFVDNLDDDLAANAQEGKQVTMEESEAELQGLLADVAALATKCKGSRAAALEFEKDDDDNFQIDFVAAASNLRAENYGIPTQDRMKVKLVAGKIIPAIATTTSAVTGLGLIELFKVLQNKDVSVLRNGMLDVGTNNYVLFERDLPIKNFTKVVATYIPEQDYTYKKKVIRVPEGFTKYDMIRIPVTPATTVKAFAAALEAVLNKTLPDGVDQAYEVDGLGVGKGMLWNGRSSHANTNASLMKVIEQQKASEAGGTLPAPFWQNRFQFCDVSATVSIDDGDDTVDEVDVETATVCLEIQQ

[3] = molecular target: AMP-activated protein kinase, AMPK (Homo sapiens) (UniProt P54646+O43741+P54619+Q9UGJ0+Q9Y478+Q13131+Q9UGI9); experiment: AMP-dependent Kinase enzyme assay. An in vitro enzyme assay that detects ADP turnover that is directly proportional to AMPK activity. This uses naive AMPK that is activated during the assay with MK-8722; type: functional; details: 30 µM
[4] = molecular target: Sialic acid-binding Ig-like lectin 9 (Homo sapiens) (UniProt Q9Y336); experiment: Hs-Siglec9 ALPHAscreen SOP 20170721; details: 10 µM
Trypanosoma cruzi = experiment: Trypanosoma cruzi phosphomannomutase and mannose-1-phosphate guanylyltransferase assay; type: functional; details: 10 µM
[5] = molecular target: T2, Arginase-2, mitochondrial (Homo sapiens) (UniProt P78540); experiment: in vitro enzyme assay to detect the production of urea directly proportional to the activity of Arginase II; type: functional; details: 33.3 µM; also: in the data most compounds retested in dose-response had high values
T2 sequence (whole entry): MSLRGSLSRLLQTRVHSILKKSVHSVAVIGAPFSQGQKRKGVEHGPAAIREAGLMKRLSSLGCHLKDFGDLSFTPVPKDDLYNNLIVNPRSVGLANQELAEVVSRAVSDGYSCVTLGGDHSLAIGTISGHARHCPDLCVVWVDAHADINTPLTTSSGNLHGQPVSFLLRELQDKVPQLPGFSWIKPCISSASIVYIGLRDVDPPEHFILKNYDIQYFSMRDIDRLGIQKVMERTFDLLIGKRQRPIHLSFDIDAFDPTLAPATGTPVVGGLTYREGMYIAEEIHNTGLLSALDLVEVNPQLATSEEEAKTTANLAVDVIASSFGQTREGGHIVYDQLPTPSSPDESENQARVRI

[6] = molecular target: T3, Proteasome subunit beta (Trypanosoma cruzi) (UniProt O96673); experiment: Trypanosoma cruzi proteasome chymotrypsin-like activity (TcProtChymo) assay.; also: in the data most compounds retested in dose-response had high values; type: functional; details: 9.37 µM
T3 sequence (whole entry): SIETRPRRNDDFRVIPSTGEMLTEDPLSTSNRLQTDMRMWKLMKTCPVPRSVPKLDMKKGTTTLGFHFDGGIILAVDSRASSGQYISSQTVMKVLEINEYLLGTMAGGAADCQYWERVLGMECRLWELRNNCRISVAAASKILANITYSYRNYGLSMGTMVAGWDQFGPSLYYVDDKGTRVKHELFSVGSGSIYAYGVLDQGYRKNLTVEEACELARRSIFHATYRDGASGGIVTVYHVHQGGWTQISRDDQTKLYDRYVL

Homo sapiens = species: Homo sapiens; experiment: To identify inhibition of the IFN signalling (Jak-Stat) pathway via expression of an eGFP reporter gene under the control of an IFN-stimulated response element (ISRE) containing MxA promoter.; type: functional; details: 30 µM
[7] = molecular target: T4, Tyrosyl-tRNA synthetase, putative (Trypanosoma cruzi (strain CL Brener)) (UniProt Q4DSP6); experiment: Trypanosoma cruzi tyrosyl tRNA synthetase (TcYRS) _High Tyrosine SOP; type: functional; details: 30 µM; also: in the data most compounds retested in dose-response had high values
T4 sequence (whole entry): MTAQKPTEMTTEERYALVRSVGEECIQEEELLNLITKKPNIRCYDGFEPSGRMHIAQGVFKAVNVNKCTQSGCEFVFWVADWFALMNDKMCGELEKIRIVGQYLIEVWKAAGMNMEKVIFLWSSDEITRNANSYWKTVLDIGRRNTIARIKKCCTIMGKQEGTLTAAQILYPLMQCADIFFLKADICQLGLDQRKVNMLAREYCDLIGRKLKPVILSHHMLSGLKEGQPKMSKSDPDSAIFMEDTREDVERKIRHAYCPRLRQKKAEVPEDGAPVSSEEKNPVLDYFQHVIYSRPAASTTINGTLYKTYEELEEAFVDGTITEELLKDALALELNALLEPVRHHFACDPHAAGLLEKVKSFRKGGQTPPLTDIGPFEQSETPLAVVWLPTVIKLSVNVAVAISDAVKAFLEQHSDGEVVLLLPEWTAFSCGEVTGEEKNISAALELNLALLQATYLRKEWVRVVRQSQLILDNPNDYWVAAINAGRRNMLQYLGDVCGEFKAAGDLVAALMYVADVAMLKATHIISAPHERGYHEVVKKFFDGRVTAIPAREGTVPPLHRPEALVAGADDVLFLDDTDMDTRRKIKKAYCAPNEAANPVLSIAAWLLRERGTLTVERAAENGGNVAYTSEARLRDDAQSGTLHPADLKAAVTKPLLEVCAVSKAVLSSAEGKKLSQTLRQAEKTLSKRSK

[8] = molecular target: T4, Tyrosyl-tRNA synthetase, putative (Trypanosoma cruzi (strain CL Brener)); experiment: Trypanosoma cruzi tyrosyl tRNA synthetase (TcYRS) SOP; type: functional; details: 30 µM
[9] = molecular target: Chromo domain-containing protein 1 (Saccharomyces cerevisiae (strain ATCC 204508 / S288c) (Baker's yeast)) (UniProt P32657); experiment: ScCHD-1 Enzyme Inhibition Assay; type: functional; details: 30 µM; also: in the data most compounds retested in dose-response had high values
Sequence of Chromo domain-containing protein 1 (Saccharomyces cerevisiae (strain ATCC 204508 / S288c) (Baker's yeast)) (P32657 whole entry, the tested form may be a part): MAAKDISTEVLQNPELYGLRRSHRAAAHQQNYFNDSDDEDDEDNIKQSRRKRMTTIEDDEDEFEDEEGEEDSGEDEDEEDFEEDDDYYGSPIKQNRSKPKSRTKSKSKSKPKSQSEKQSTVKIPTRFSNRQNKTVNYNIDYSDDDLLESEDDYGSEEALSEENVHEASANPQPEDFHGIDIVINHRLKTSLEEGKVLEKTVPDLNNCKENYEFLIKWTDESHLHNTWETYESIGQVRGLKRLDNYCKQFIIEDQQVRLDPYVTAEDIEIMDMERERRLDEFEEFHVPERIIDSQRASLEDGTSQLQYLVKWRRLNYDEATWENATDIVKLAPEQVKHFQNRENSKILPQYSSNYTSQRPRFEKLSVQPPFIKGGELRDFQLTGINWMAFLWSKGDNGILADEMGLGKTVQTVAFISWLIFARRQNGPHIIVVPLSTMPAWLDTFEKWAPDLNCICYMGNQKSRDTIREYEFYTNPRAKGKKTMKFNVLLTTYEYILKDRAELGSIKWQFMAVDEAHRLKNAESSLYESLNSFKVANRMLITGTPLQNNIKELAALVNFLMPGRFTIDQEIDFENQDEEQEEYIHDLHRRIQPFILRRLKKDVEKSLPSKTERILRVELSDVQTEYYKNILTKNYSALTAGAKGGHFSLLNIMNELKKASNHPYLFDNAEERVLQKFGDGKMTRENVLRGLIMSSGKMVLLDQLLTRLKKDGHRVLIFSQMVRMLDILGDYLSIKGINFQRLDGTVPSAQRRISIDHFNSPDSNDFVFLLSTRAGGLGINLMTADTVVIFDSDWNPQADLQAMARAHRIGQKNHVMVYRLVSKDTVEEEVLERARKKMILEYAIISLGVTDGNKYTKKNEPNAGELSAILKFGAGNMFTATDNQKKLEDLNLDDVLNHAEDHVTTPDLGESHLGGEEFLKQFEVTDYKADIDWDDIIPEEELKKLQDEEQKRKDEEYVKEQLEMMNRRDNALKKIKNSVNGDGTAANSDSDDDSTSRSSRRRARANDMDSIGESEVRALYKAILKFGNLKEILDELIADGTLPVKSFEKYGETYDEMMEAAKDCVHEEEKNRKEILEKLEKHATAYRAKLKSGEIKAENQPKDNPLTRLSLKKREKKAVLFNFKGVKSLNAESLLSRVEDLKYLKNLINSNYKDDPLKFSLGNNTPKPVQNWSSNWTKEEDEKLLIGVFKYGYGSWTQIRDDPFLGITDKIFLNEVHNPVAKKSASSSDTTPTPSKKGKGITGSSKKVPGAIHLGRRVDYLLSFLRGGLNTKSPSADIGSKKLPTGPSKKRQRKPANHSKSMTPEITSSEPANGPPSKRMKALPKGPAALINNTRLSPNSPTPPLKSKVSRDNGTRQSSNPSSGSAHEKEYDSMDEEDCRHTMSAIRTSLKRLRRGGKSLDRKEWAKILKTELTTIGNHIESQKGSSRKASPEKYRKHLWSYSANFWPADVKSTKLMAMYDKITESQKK

Sequence of Sialic acid-binding Ig-like lectin 9 (Homo sapiens) (Q9Y336 whole entry): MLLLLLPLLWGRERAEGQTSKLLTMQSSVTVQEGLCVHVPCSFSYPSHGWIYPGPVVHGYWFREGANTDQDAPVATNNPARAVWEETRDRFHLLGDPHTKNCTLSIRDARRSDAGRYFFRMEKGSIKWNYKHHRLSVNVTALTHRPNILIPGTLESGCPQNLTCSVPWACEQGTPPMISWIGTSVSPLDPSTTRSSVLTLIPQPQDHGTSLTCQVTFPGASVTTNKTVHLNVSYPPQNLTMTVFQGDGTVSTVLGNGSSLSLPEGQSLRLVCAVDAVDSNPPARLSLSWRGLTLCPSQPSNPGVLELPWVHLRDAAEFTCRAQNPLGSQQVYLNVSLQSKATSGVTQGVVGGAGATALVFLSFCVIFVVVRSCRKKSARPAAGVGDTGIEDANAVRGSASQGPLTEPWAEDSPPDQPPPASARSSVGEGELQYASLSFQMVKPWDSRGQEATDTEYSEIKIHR
Sequence of Protein translocase subunit SecA (Escherichia coli (strain K12)) (P10408 whole entry): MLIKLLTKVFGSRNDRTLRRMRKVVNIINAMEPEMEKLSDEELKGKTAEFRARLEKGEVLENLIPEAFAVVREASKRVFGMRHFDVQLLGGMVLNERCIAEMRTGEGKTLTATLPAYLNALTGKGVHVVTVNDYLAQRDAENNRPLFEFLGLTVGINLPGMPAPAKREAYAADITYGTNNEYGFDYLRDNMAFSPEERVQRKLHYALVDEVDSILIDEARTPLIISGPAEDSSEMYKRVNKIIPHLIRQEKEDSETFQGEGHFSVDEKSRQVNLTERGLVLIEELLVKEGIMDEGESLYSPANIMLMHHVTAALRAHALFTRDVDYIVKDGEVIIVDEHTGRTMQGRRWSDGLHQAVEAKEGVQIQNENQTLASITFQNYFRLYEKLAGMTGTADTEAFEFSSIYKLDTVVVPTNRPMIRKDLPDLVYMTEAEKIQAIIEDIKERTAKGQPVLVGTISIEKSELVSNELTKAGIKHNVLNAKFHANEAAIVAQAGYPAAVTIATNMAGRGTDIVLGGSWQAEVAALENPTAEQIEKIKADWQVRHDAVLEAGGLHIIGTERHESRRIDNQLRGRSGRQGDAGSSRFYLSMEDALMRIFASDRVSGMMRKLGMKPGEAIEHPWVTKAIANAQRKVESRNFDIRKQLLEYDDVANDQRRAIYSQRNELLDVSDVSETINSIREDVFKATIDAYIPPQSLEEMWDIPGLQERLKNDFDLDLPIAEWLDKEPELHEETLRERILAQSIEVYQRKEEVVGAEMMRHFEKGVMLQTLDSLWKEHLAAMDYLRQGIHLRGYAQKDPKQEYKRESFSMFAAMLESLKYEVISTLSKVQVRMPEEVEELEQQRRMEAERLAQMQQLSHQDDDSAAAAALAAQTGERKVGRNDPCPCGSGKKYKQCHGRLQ

SMILES	Percent Effect [1]	Percent Effect [2]	Percent Effect [3]	Percent Effect [4]	Percent Effect (Trypanosoma cruzi)	Percent Effect [5]	Percent Effect [6]	Percent Effect (Homo sapiens)	Percent Effect [7]	Percent Effect [8]	Percent Effect [9]
CCn1nc(CC(C)C)cc1C(=O)NCCCOC	-2.12%	6.94%	0.357%	4.91%	0.291%	4.86%	15.8%	3.12%	5.26%	7.69%	0.96%
Cc1nn(C)c(N(C)C)c1CNCC(O)COc1ccc(F)cc1 (stereo unspecified)	-3.9%	2.74%	-7.44%	-8.06%	-1.57%	0.909%	12.2%	-14.5%	4.3%	12.5%	-3.3%
Cc1cccc(CCC(=O)N2CCCC(c3cc(C(N)=O)[nH]n3)C2)c1 (stereo unspecified)	-1.48%	-18.9%	4.97%	8.55%	6.13%	-10%	0.36%	9.14%	0.493%	11.1%	-8.73%
COc1cccc2c1OCC(CNC(=O)CSc1nc(N)n[nH]1)C2 (stereo unspecified)	-4.78%	0%	-3.58%	26.8%	3.62%	-3.23%	8.84%	4.85%	8.6%	21%	-3.99%
CCOc1ccc(CN(C)C(=O)NC(C)c2nncn2C)cc1 (stereo unspecified)	1.14%	15.3%	-8.94%	7%	0.0972%	4.42%	18.4%	11.4%	7.37%	5.13%	-0.989%
c1cc(CNCc2ccc3c(c2)CCO3)cc(N2CCOCC2)n1	-6.07%	5.41%	-3.9%	-3.3%	-3.03%	0.744%	6.27%	2.63%	2.15%	6.17%	-4.71%
Cc1noc(C)c1C(=O)NCC(c1ccc(F)cc1)N(C)C (stereo unspecified)	-3.62%	8.11%	1.69%	-12.4%	-3.25%	0.924%	0.898%	16.5%	5.94%	13.4%	0.216%
OC1CCN(Cc2cc3c(cc2Br)OCCO3)CC1	-3.08%	4.17%	1.37%	-5.64%	-7.68%	4.42%	0.526%	-3.8%	1.05%	2.56%	-1.21%
CCCNC(=O)CNc1cc(C#N)ccc1OCC	-6.04%	22.8%	-6.15%	3.16%	4.82%	-6.46%	11.7%	11.7%	4.43%	21.5%	-7.89%
Cc1nn(C)c2sc(C(=O)N3CCCC(n4ccnc4C)C3)cc12 (stereo unspecified)	-3.87%	7.89%	3.55%	2.66%	2.82%	-5.92%	8.92%	24.3%	4.25%	5.2%	-4.45%
Cc1nc(CN2CCCN(C(=O)c3ccccn3)CC2)oc1C	-1.98%	7.79%	0.524%	-0.904%	-0.686%	4%	10.8%	33%	2.86%	11.8%	-5.21%
CC(C)C(Sc1nnnn1C1CC1)C(=O)NCc1cccnc1 (stereo unspecified)	-3.26%	5.2%	3.52%	-3.03%	-5.24%	17.8%	13.3%	27.7%	6.8%	19.5%	-3.93%
CCc1c(C)nc2cc(C3CCN(Cc4ccccc4F)C3)nn2c1O (stereo unspecified)	0.76%	-14.9%	-7.43%	-10.9%	-2.77%	2.09%	20.9%	17%	4.3%	9.09%	-7.83%
CCOCC1CN(C(=O)c2cccn2C)Cc2cnn(CC3CC3)c21 (stereo unspecified)	-4.01%	5.2%	-0.603%	8.24%	0.69%	-12.3%	3.48%	6.88%	11.6%	16.7%	-8.59%
COc1ccc(C(=O)N2CCCCC2c2nc(C)cs2)nn1 (stereo unspecified)	-4.04%	2.6%	-3.01%	4.77%	10.3%	3.2%	-4.39%	7.94%	5.83%	14.6%	69.5%
O=C(Cn1cc(I)cn1)N1CCc2ccccc2C1	0.654%	-12%	6.11%	2.56%	-2.55%	-10%	6.1%	2.17%	2.12%	-2.56%	-2.67%
